Each structure is given as a SMILES string. Screen size: about 190,000 compounds; about 1,300 (0.68%) were called active. This excerpt belongs to a sample that is enriched for actives. Values without a mark were called inactive. No stated cut-off is given here; in the data, active means inhibition above about 50%; inactive means the rest.

The assay deals with Mannose-6-phosphate isomerase (Homo sapiens) (UniProt P34949). The assay can be described thus: MPI inhibition at elevated mannose 6-phosphate – biochemical, fluorescence intensity, high mannose 6-phosphate, primary screen (AID 1220). The note with it: recombinant PMI enzyme, coupled fluorescence intensity; at 20 µM; stronger effect = higher value.
Chain of Mannose-6-phosphate isomerase (Homo sapiens) (P34949 whole entry, looked up): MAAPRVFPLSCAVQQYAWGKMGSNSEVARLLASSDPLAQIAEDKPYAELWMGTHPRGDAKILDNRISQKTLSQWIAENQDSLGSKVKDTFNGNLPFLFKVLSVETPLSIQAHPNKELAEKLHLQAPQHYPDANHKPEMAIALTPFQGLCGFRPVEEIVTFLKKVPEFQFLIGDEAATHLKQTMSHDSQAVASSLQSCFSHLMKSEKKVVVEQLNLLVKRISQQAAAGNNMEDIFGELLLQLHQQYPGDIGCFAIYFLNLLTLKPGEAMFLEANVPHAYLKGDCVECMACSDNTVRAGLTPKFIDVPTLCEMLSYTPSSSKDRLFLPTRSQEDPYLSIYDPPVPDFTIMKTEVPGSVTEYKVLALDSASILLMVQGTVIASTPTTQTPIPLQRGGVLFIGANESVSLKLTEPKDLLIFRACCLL
For the molecule `CC(C)c1cc(Nc2cccc(O)c2)cc(C(C)C)c1O`, the inhibition is 53.6% (active).

With `O=[N+]([O-])c1cc2c(cc1/C=N/n1cnnc1)OCO2`, the inhibition is 13%. For `Cn1c(Cc2ccccc2)nnc1SCC(=O)N1CCOCC1`, the inhibition was -5.3%. The value for `CC(C)NC(=O)c1ccccc1NC(=O)Cc1ccc(Cl)cc1` was -7.2%. Take `CC1=C(Sc2nc3ccccc3[nH]2)C(=O)NC(C)(C)C1`: the inhibition is 0.2%. Turning to `OC(COC1CCCCC1)CN1CCN(c2ccccc2)CC1` (stereo not drawn), the inhibition is 10.6%. The value for `O=C(NC1CCCCC1)C(c1ccco1)N(Cc1ccco1)C(=O)c1ccco1` (stereo not drawn) was -4.5%; that for `O=c1c2c(nc3nc(NCc4cccc5ccccc45)[nH]n13)CCC2` was 55.7% (active). The value for `CCOc1cc(/C=N/NC(=O)COc2ccc(Cl)cc2)ccc1OS(=O)(=O)c1ccccc1` was -94.4%. Regarding `Oc1ccc(CNc2ccccc2F)c2cccnc12`, the inhibition is 73.8% (active).

With `COC(=O)CN(C)C(=O)CC1C(=O)NCCN1CC(C)(C)C` (stereo not drawn), the inhibition is 56.5% (active).

In the case of `COc1ccc(NC(=S)Nc2cccc(Cl)c2)cc1OC`, the inhibition is 61.4% (active). The value for `CC(C)Cn1c(N2CCN(CC(=O)Nc3ccc(Cl)cc3)CC2)nc2ccccc21` was 13.8%; that for `Cc1c2c(nc3c(C(=O)NC4CC4)cnn13)CCCC2` was -0.9%. In the case of `Fc1ccccc1NC(=S)Nc1cccc2cnccc12`, the inhibition is 9.4%. As for `O=C(Nc1c(F)cc(F)cc1Br)c1cc2nc(C(F)F)cc(C(F)F)n2n1`, the inhibition is 18.1%. The value for `C/C(=N/NC(=O)c1ccccc1)C(=O)O` was 33.7%; that for `Cc1[nH]c2ccccc2c1/C=N/n1cnnc1` was -4.2%; that for `COc1ccc(N2CC(NC(=O)NC(C)(C)C)CC2=O)cc1` (stereo not drawn) was 53.9% (active). The value for `COc1ccc(OC)c(-c2nc3cc4ccccc4cc3nc2-c2ccccc2)c1` was 10.1%; that for `CCOC(=O)c1ccc(NC(=S)NC2CCCC2)cc1` was -1.3%. For the molecule `COc1ccc(C2=Nc3cccc4cccc(c34)N2)cc1`, the inhibition is 53.1% (active). The value for `O=S(=O)(NC1CCCCC1Sc1ncccn1)c1ccc(Cl)cc1` (stereo not drawn) was -26%. Take `Cn1cccc1CNC(=O)Nc1ccccc1`: the inhibition is -5.8%. As for `CCOC(=O)/C(C#N)=C/c1cc2ccc(C)cc2nc1Cl`, the inhibition was 21.5%. As for `CCOc1cc(C)cc2oc(=O)cc(-c3ccccc3)c12`, the figure is 6.3%; as for `COc1cc2ccnc(Cc3cccc(OC)c3OC)c2cc1OC`, 44.9%. The value for `CN1C(=O)/C(=C\C=C2/CCCN2C)N(C)C1=S` was 30.5%. Take `CCOc1ccccc1NC(=O)C1CCN(S(=O)(=O)c2c(C)noc2C)CC1`: the inhibition was 2.7%. On to `O=C(N1CCOCC1)N(CCN1CCOCC1)Cc1cccc2ccccc12`, for which the inhibition is 6.2%.

Regarding `CC1Cc2nc(SCC(=O)N3CCCC3)n(C)c(=O)c2S1` (stereo not drawn), the inhibition was 9.6%. With `CCCc1nnc2c(N(C)S(=O)(=O)c3ccccc3)nc3ccccc3n12`, the inhibition was 4.2%. As for `O=C(COC(=O)c1ccccc1[N+](=O)[O-])c1ccc(C2CCCCC2)cc1`, the figure is -0.8%; as for `COc1ccc(/C=C/C(=O)c2ccoc2)cc1`, 3.7%.

On to `Cc1cc(N)ccc1N1CCCC1`, for which the inhibition was 25.9%.

Turning to `CCOc1ccc(NC(=O)c2ccc(NC(=S)NC3CC3)cc2)cc1`, the inhibition is 12.4%. For the molecule `CC1(C)CC(NCCN2CCN(C3=CC(=C(C#N)C#N)CC(C)(C)C3)CC2)=CC(=C(C#N)C#N)C1`, the inhibition is 12.4%. The value for `COc1c(C(=O)NCCSC(C)(C)C)ccc2ccccc12` was 2.8%. With `Cc1ccc2cccc(Oc3ccc([N+](=O)[O-])cc3[N+](=O)[O-])c2n1`, the inhibition was 23.3%.

As to `CN(CCO)c1cc(N2CCC3(CC2)OCCO3)c2nonc2c1[N+](=O)[O-]`, the inhibition was 34.9%.

As to `CCOC(=O)c1ccc(N/C=C2/CCCC(C)C2=O)cc1` (stereo not drawn), the inhibition is 8.1%.

In the case of `COc1cccc2c1C(=O)c1ccc3ccccc3c1C2=O`, the inhibition is -81.6%.

With `O=C(C1CCCCN1S(=O)(=O)c1ccccc1)N1CCN(C(c2ccccc2)c2ccccc2)CC1` (stereo not drawn), the inhibition is 9.8%. The value for `Cc1ccc(-c2nc3c(c(=O)c4ccccc4n3C)c(=O)n2-c2ccccc2)cc1` was 0.4%. `CC(=O)n1cc([C@@H]2C=C(C(=O)NCc3ccccc3)O[C@H](OCCCCO)C2)c2ccccc21`: the inhibition was 50.3% (active). As for `COc1cc(CN2CCC(C(=O)N3CCN(c4ccccc4F)CC3)CC2)cc(OC)c1O`, the figure is 53.7% (active). Regarding `CC(=O)Nc1cccc(NC(=S)Nc2ccc(F)cc2F)c1`, the inhibition is 55.8% (active). The value for `Cc1cc(N2C(=O)CCC2=O)ccc1NC(=O)c1cccs1` was -1.9%; that for `C=CCOc1ccc(/C(CC)=N/O)c(OC)c1` was 6.3%. As for `O=C(NCc1nc2ccccc2[nH]1)C1=C[C@H](c2ccccc2)C[C@H](OCc2ccc(CO)cc2)O1`, the figure is 11%. The value for `O=C(CNCc1ccncc1)Nc1cc(S(=O)(=O)N2CCCCC2)ccc1Cl` was -89%; that for `Cc1ccc(C(=O)c2c[nH]cc2-c2ccccc2)cc1` was 4.1%; that for `C=CCn1c(N)c(C(=O)Nc2ccccc2)c2nc3ccccc3nc21` was 13.4%. Turning to `C=CCn1c(SCC(=O)Nc2cccc3ccccc23)nc(O)c(CC)c1=O`, the inhibition was -3.4%. Take `O=C(NC(=S)Nc1cccc2ncccc12)c1ccco1`: the inhibition was 7.2%. Take `CCOc1cc2[nH]c(=O)n(CCCN3CCN(c4ccc(OC)cc4)CC3)c(=O)c2cc1OCC`: the inhibition was 21.4%. As for `CCN(CCO)C1CC(=O)N(c2ccccc2C)C1=O` (stereo not drawn), the figure is -11.3%; as for `COCCN1C(=O)c2oc3ccccc3c(=O)c2C1c1ccc(O)c(OC)c1` (stereo not drawn), 0.7%. As for `COc1ccc(-n2c(N)c(C(=O)NCC3CCCO3)c3nc4ccccc4nc32)c(OC)c1` (stereo not drawn), the inhibition is 45%.

In the case of `Cc1ccccc1/C=N\NC(=O)c1ccccc1-n1cccc1`, the inhibition was 15.6%.

On to `CNC(=O)CN1C(=O)c2cccc3cccc1c23`, for which the inhibition is -3.7%. As for `O=c1[nH]ncc(N2CCCCC2)c1Cl`, the figure is 12.3%.

As to `O=C(Cc1cccc2ccccc12)Nc1ccc(OC(F)F)c(Cl)c1`, the inhibition was 10%.

With `O=C1/C(=C/c2ccco2)SC(=S)N1C1CCS(=O)(=O)C1` (stereo not drawn), the inhibition is 54.7% (active). As for `Cc1nc2ccc(NC(=O)/C=C/C(=O)O)cc2nc1C`, the figure is 42.9%; as for `COc1ccc(NC(=O)c2ccccc2NC(=O)CSc2ccccc2)cc1`, 2.1%; as for `Oc1ccc(Cn2ccnc2)c2cccnc12`, 7.4%.

For `C=CCn1c(O)c(CN2CCOCC2)c(C)c(C#N)c1=O`, the inhibition is 56.6% (active). As for `COc1ccc(C2CC(=O)N3CN(c4ccccc4F)CSC3=C2C#N)cc1OC` (stereo not drawn), the figure is -0.4%. On to `Cc1nc2c(C(=O)NCc3ccc4c(c3)OCO4)c[nH]n2c(=O)c1Cl`, for which the inhibition was 7.8%. As for `CCn1cc(S(=O)(=O)CC(=O)Nc2ccc(C)cc2)c2ccccc21`, the inhibition was -0.5%.

Take `O=C1CCC(C(=O)OC(C(=O)c2c[nH]c3ccccc23)c2ccccc2)=NN1` (stereo not drawn): the inhibition is -1.8%.

For `O=C1NC(c2ccc(-c3ccccc3[N+](=O)[O-])o2)C(C(=O)c2ccc(F)cc2)C(O)(C(F)(F)F)N1` (stereo not drawn), the inhibition was 42.1%. The value for `Cc1nc2c3cc(F)ccc3n(Cc3ccccc3)c2s1` was 32.5%; that for `CSCCC(NS(=O)(=O)/C=C/c1ccccc1)C(=O)O` (stereo not drawn) was -6.2%.

Regarding `O=C(O)CSCC(=O)Nc1ccc(Cl)cc1C(F)(F)F`, the inhibition is -0.6%. The value for `CC1CCCN(c2cc(N(C)CCO)c([N+](=O)[O-])c3nonc23)C1` (stereo not drawn) was 18%.

As to `CC1CCC2C(=O)N(c3ccc(C(=O)Oc4cccc5cccnc45)cc3)C(=O)C2C1` (stereo not drawn), the inhibition is 48.7%. The value for `Cn1nc(-c2ccc(Cl)cc2)nc2c(=O)n(C)c(=O)nc1-2` was 10.6%; that for `CCN(CC)S(=O)(=O)c1cccc(NC(=O)COC(=O)c2n[nH]c(=O)c3ccccc23)c1` was 53.3% (active). The value for `O=C(NCCN1CCOCC1)c1ccc2ccccc2c1` was -3.6%; that for `CCOc1cc(NC(=S)NCC2CCCO2)c(OCC)cc1NC(=O)c1ccc(F)cc1` (stereo not drawn) was 54.9% (active). Turning to `CCN=c1scc(-c2cccs2)n1/N=C/c1cc(OC)ccc1O`, the inhibition is -21.1%. As for `CCOC(=O)N1CCN(C(=O)Nc2ccc3nc(C)c(C)nc3c2)CC1`, the inhibition was 48.9%. As for `CC1=C(C(=O)OCC2CCCO2)C(c2coc3ccccc3c2=O)C2=C(CC(C)(C)CC2=O)N1` (stereo not drawn), the figure is -4.3%; as for `Cc1cc(C)c2nc(N)sc2c1`, 7.6%. As for `CCCN1CCCc2ccccc21`, the figure is -58.9%; as for `CN(c1ncc(C(F)(F)F)cc1Cl)N1C(=O)c2cccc([N+](=O)[O-])c2C1=O`, 6.1%; as for `CCOC(=O)C1(Cc2cccc(F)c2)CCN(C(=O)C2CCCO2)CC1` (stereo not drawn), -13.3%. The value for `N#Cc1c(Nc2ccccc2)sc(C(=O)c2ccc(F)cc2)c1N` was 1.5%; that for `CCOc1ccccc1OCCNC1CCCC1` was -5%. Turning to `CC(C)CC(=O)NC(=S)Nc1ccc(S(=O)(=O)N2CCCC2)cc1`, the inhibition is -1%. On to `O=C(Cn1cc(C(F)(F)F)cc(Cl)c1=O)Nc1cc(Cl)cc(Cl)c1`, for which the inhibition was 13.7%. `CCN1/C(=C/c2cc[n+](C)cc2)C=Cc2cc(C)ccc21`: the inhibition is 66.7% (active). The value for `CCCCc1nnc(NC(=O)C(C)Sc2nc(N)cc(=O)[nH]2)s1` (stereo not drawn) was 0.4%; that for `O=C(O)CCCCCNS(=O)(=O)c1cccc2c1C(=O)c1ccccc1C2=O` was 31.4%. As for `CN1C(=O)C(Cl)(Cl)C(=O)c2ccccc21`, the figure is 68.4% (active). Take `COC(=O)c1c(-c2ccccc2)csc1NC(=O)C1CC=CCC1C(=O)O` (stereo not drawn): the inhibition is -0.2%.

Usually inhibition stands for the change of the read-out against control, counted positive when it falls.
